# Measurements: PubChem BioAssay
# Where “and” joins values, the source holds several entries; their conditions need not be identical. Equal values may be shown once. Calls of active or inactive are those of the source.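 The calls were made as follows: active = compound whose remaining NAD level is above about 45 nM (limit read from the data); inactive = the rest.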
# Test system: not listed separately
# Test: survival rescue of mitochondrial mutant cells in low glucose, primary screen, MELAS cybrids, Rieske KO mouse fibroblasts, CellTiter-Glo (AID 1508586);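 also: z relative to plate mean and SD of compound and empty wells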
# Details: Rieske KO mouse fibroblast survival, CellTiter-Glo 72 h
row,Structure (SMILES),z-score
1,CC1CC(OC(=O)C(O)c2ccccc2)CC(C)(C)N1C (stereo not given),-0.373
2,O=C(O)c1ccccc1OP(=O)(O)O,-0.238
3,Cc1ccnc(NS(=O)(=O)c2ccc(N)cc2)n1,-0.152 and -0.312
4,Cc1c(NC(C)C)c(=O)n(-c2ccccc2)n1C,-0.708
5,Nc1ccc(S(=O)(=O)Nc2cnc3ccccc3n2)cc1,0.547
6,COc1ccc(C(=O)c2ccccc2O)c(O)c1,-0.0959
7,CC(=O)[C@@]1(O)CC[C@H]2[C@@H]3C[C@H](C)C4=CC(=O)C=C[C@]4(C)[C@@]3(F)[C@@H](O)C[C@@]21C,0.456
8,Nc1c2ccccc2nc2ccccc12,-1.96
9,COc1c2occc2c(OC)c2c(=O)cc(C)oc12,-0.129
10,O=C(O)CCCC[C@@H]1SC[C@@H]2NC(=O)N[C@@H]21,-0.214
11,COc1cnc(NS(=O)(=O)c2ccc(N)cc2)nc1,-1.17 and -0.837
12,Nc1ncnc2nc[nH]c12,-0.641
13,CCCCOC(=O)c1ccc(N)cc1,-0.282
14,NS(=O)(=O)c1cc2c(cc1Cl)NC(CSCc1ccccc1)=NS2(=O)=O,-0.312
15,Nc1nc2c(c(=O)[nH]1)N(C=O)C(CNc1ccc(C(=O)N[C@@H](CCC(=O)O)C(=O)O)cc1)CN2 (stereo not given in full),0.152
16,CCCCC(CC)CN1CN(CC(CC)CCCC)CC(C)(N)C1 (stereo not given),-0.231
17,C[C@H](N)[C@H](O)c1cccc(O)c1,0.306
18,NC(=O)NC1NC(=O)NC1=O (stereo not given),0.175
19,C[N+]12CCC(CC1)C(OC(=O)C(O)(c1ccccc1)c1ccccc1)C2 (stereo not given),-0.405
20,O=C(O)c1ccccc1O,-0.159

row,Structure (SMILES),z-score
1,CCOc1ccc(Cc2nccc3cc(OCC)c(OCC)cc23)cc1OCC,1.27
2,C[C@@H]1C[C@H]2[C@@H]3C[C@H](F)C4=CC(=O)C=C[C@]4(C)[C@@]3(F)[C@@H](O)C[C@]2(C)[C@@]1(O)C(=O)CO,0.936
3,Oc1c(Br)cc(Br)c2cccnc12,-0.139
4,Cc1c(Nc2ncccc2C(=O)O)cccc1C(F)(F)F,0.0703 and 0.938
5,CCN(CC)CCNC(=O)c1cc(Br)c(N)cc1OC,0.146
6,CCCCN(CCCC)CCCOC(=O)c1ccc(N)cc1,-0.637
7,O=C(O)c1ccccc1C(=O)Nc1ccc(S(=O)(=O)Nc2nccs2)cc1,0.0843
8,CCC(Cc1c(I)cc(I)c(N)c1I)C(=O)O (stereo not given),-0.459
9,Nc1ccc(S(=O)(=O)Nc2nccs2)cc1,-0.264 and 0.18
10,Nc1ccc(S(=O)(=O)NC(=O)c2ccccc2)cc1,-0.379
11,CN1[C@@H]2CC[C@H]1CC(OC(=O)C(O)c1ccccc1)C2 (stereo not given in full),0.375
12,CCOC(=O)c1ccc(N)cc1,-0.136 and -0.658
13,CC(NCCC(c1ccccc1)c1ccccc1)c1ccccc1 (stereo not given),-0.331
14,CCN1CCCC(OC(=O)C(c2ccccc2)c2ccccc2)C1 (stereo not given),-0.154
15,CCCCc1nc(Cl)c(CO)n1Cc1ccc(-c2ccccc2-c2nn[nH]n2)cc1,-0.0146 and 0.701
16,CC1(C)O[C@@H]2C[C@H]3[C@@H]4C[C@H](F)C5=CC(=O)CC[C@]5(C)[C@H]4[C@@H](O)C[C@]3(C)[C@]2(C(=O)CO)O1,0.615
17,COc1cc(NS(=O)(=O)c2ccc(N)cc2)ncn1,0.095
18,OCC(O)CN1CCN(c2ccccc2)CC1 (stereo not given),-0.169 and -0.218 and 0.0795
19,Cc1c(C(N)=O)cc([N+](=O)[O-])cc1[N+](=O)[O-],-0.175
20,CCN(CCCCOC(=O)c1ccc(OC)c(OC)c1)C(C)Cc1ccc(OC)cc1 (stereo not given),0.343

# Target: NAD(+) hydrolase SARM1 (Homo sapiens) (UniProt Q6SZW1)
# Sequence (Q6SZW1 whole entry, looked up): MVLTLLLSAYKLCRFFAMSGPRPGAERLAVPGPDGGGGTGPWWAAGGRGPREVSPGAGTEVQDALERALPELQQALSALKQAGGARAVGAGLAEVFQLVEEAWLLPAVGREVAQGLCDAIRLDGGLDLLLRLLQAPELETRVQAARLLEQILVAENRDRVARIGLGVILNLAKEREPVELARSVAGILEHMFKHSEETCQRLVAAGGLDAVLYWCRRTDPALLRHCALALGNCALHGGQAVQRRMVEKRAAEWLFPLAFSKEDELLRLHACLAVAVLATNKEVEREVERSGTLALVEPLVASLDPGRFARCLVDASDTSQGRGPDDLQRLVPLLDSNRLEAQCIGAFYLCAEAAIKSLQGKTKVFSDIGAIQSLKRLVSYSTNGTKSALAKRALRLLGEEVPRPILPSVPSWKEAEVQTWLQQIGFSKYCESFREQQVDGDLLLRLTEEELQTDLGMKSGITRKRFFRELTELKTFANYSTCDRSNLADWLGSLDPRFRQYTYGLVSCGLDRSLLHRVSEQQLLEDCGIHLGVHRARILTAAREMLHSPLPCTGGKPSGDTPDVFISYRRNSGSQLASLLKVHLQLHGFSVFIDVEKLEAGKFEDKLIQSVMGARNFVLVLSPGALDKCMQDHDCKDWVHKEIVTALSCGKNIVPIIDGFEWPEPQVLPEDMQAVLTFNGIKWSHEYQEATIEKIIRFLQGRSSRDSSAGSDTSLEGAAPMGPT
# Test: SARM1 TIR NADase inhibitors, cell lysate, NAD-Glo luminescence (AID 1508614);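 also: higher remaining NAD means stronger inhibition of SARM1 NADase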
# Details: SAM-TIR HEK293T lysate NADase, at 1 µM, stronger effect = higher value
row,Structure (SMILES),remaining NAD
1,CC1CC(OC(=O)C(O)c2ccccc2)CC(C)(C)N1C (stereo not given),10 nM (inactive)
2,O=C(O)c1ccccc1OP(=O)(O)O,10 nM (inactive)
3,Cc1ccnc(NS(=O)(=O)c2ccc(N)cc2)n1,10 nM (inactive)
4,Cc1c(NC(C)C)c(=O)n(-c2ccccc2)n1C,10 nM (inactive)
5,Nc1ccc(S(=O)(=O)Nc2cnc3ccccc3n2)cc1,10 nM (inactive)
6,COc1ccc(C(=O)c2ccccc2O)c(O)c1,10 nM (inactive)
7,CC(=O)[C@@]1(O)CC[C@H]2[C@@H]3C[C@H](C)C4=CC(=O)C=C[C@]4(C)[C@@]3(F)[C@@H](O)C[C@@]21C,10 nM (inactive)
8,Nc1c2ccccc2nc2ccccc12,10 nM (inactive)
9,COc1c2occc2c(OC)c2c(=O)cc(C)oc12,10 nM (inactive)
10,O=C(O)CCCC[C@@H]1SC[C@@H]2NC(=O)N[C@@H]21,10 nM (inactive)
11,COc1cnc(NS(=O)(=O)c2ccc(N)cc2)nc1,10 nM (inactive)
12,Nc1ncnc2nc[nH]c12,10 nM (inactive)
13,CCCCOC(=O)c1ccc(N)cc1,10 nM (inactive)
14,NS(=O)(=O)c1cc2c(cc1Cl)NC(CSCc1ccccc1)=NS2(=O)=O,10 nM (inactive)
15,Nc1nc2c(c(=O)[nH]1)N(C=O)C(CNc1ccc(C(=O)N[C@@H](CCC(=O)O)C(=O)O)cc1)CN2 (stereo not given in full),10 nM (inactive)
16,CCCCC(CC)CN1CN(CC(CC)CCCC)CC(C)(N)C1 (stereo not given),10 nM (inactive)
17,C[C@H](N)[C@H](O)c1cccc(O)c1,10 nM (inactive)
18,NC(=O)NC1NC(=O)NC1=O (stereo not given),10 nM (inactive)
19,C[N+]12CCC(CC1)C(OC(=O)C(O)(c1ccccc1)c1ccccc1)C2 (stereo not given),10 nM (inactive)
20,O=C(O)c1ccccc1O,10 nM (inactive)

row,Structure (SMILES),remaining NAD
1,CCOc1ccc(Cc2nccc3cc(OCC)c(OCC)cc23)cc1OCC,10 nM (inactive)
2,C[C@@H]1C[C@H]2[C@@H]3C[C@H](F)C4=CC(=O)C=C[C@]4(C)[C@@]3(F)[C@@H](O)C[C@]2(C)[C@@]1(O)C(=O)CO,10 nM (inactive)
3,Oc1c(Br)cc(Br)c2cccnc12,10 nM (inactive)
4,Cc1c(Nc2ncccc2C(=O)O)cccc1C(F)(F)F,10 nM (inactive)
5,CCN(CC)CCNC(=O)c1cc(Br)c(N)cc1OC,10 nM (inactive)
6,CCCCN(CCCC)CCCOC(=O)c1ccc(N)cc1,10 nM (inactive)
7,O=C(O)c1ccccc1C(=O)Nc1ccc(S(=O)(=O)Nc2nccs2)cc1,10 nM (inactive)
8,CCC(Cc1c(I)cc(I)c(N)c1I)C(=O)O (stereo not given),10 nM (inactive)
9,Nc1ccc(S(=O)(=O)Nc2nccs2)cc1,10 nM (inactive)
10,Nc1ccc(S(=O)(=O)NC(=O)c2ccccc2)cc1,10 nM (inactive)
11,CN1[C@@H]2CC[C@H]1CC(OC(=O)C(O)c1ccccc1)C2 (stereo not given in full),10 nM (inactive)
12,CCOC(=O)c1ccc(N)cc1,10 nM (inactive)
13,CC(NCCC(c1ccccc1)c1ccccc1)c1ccccc1 (stereo not given),10 nM (inactive)
14,CCN1CCCC(OC(=O)C(c2ccccc2)c2ccccc2)C1 (stereo not given),10 nM (inactive)
15,CCCCc1nc(Cl)c(CO)n1Cc1ccc(-c2ccccc2-c2nn[nH]n2)cc1,10 nM (inactive)
16,CC1(C)O[C@@H]2C[C@H]3[C@@H]4C[C@H](F)C5=CC(=O)CC[C@]5(C)[C@H]4[C@@H](O)C[C@]3(C)[C@]2(C(=O)CO)O1,10 nM (inactive)
17,COc1cc(NS(=O)(=O)c2ccc(N)cc2)ncn1,10 nM (inactive)
18,OCC(O)CN1CCN(c2ccccc2)CC1 (stereo not given),10 nM (inactive)
19,Cc1c(C(N)=O)cc([N+](=O)[O-])cc1[N+](=O)[O-],10 nM (inactive)
20,CCN(CCCCOC(=O)c1ccc(OC)c(OC)c1)C(C)Cc1ccc(OC)cc1 (stereo not given),10 nM (inactive)
